Assay results reported in PubChem BioAssay (Tox21).
Results filed as inconclusive are left out. The source made the active and inactive calls. Unless noted, calls come from the whole dose curve; as a rule, active = well fitted curve in the direction sought with a large enough effect in the repeat runs; inconclusive = weak or mixed curves; inactive = no such curve, though single readings can be large; an effect the other way counts as inactive or inconclusive.

Key:
[1] = qHTS assay to identify small molecule agonists of the peroxisome proliferator-activated receptor delta (PPARd) signaling pathway - cell viability counter screen (AID 743211); note: nearly all actives have a fitted effect of over 55% in size
Outline: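 Viability of GeneBLAzer PPARd UAS-bla HEK293H cells was assessed after 17 h compound incubation at 37C, using CellTiter-Glo reagent added after the reporter read and luminescence recorded 30 min later.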

[2] = biological target: Peroxisome proliferator-activated receptor delta (Homo sapiens) (UniProt Q03181); assay: qHTS assay to identify small molecule agonists of the peroxisome proliferator-activated receptor delta (PPARd) signaling pathway (AID 743212; calls by dose curve)
Outline: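 Cells expressing a UAS-driven beta-lactamase reporter (PPARd-bla HEK293H) were given test compounds after a 5 h settle and kept at 37 C. Reporter activity was then measured as FRET fluorescence using LiveBLAzer B/G substrate.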

[3] = biological target: Peroxisome proliferator-activated receptor delta (Homo sapiens) (UniProt Q03181); assay: qHTS assay to identify small molecule antagonists of the peroxisome proliferator-activated receptor delta (PPARd) signaling pathway (AID 743215; active = well fitted inhibition curve with a large enough effect in the signal ratio in the repeat runs, not every such curve was filed as active; the % refers to the signal ratio;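 note: cells stimulated with agonist L165041 at 300 nM final during compound exposure; series mostly up to about 62 µM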)
Outline: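 HEK293H GeneBLAzer PPARd UAS-bla reporter cells; cpd + L165041 300 nM final, 17 h 37 C; LiveBLAzer B/G FRET substrate 2 h RT; fluorescence intensity read-out. Antagonist mode.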

[4] = qHTS assay to identify small molecule agonists of the farnesoid-X-receptor (FXR) signaling pathway - cell viability counter screen (AID 743218); note: nearly all actives have a fitted effect of over 45% in size
Outline: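 Luminescence from CellTiter-Glo, read after 30 min at RT, reports viability of GeneBLAzer FXR-UAS-bla HEK 293T cells treated 16 h with compounds in the wells used for the beta-lactamase reporter.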

[5] = qHTS assay to identify small molecule antagonists of the farnesoid-X-receptor (FXR) signaling pathway - cell viability counter screen (AID 743221; active = well fitted cell-killing curve with a large enough effect in the repeat runs, not every such curve was filed as active; note: nearly all actives have a fitted effect of over 50% in size)
Outline: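 Quantitative HTS of the Tox21 10K library run in parallel with the beta-lactamase reporter read. HEK 293T cells carrying a UAS-driven bla reporter got compound and 50 uM CDCA (final) for 16 h; ATP-based luminescence followed.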

[6] = biological target: Vitamin D3 receptor (Homo sapiens) (UniProt P11473); assay: qHTS assay to identify small molecule agonists of the vitamin D receptor (VDR) signaling pathway (AID 743222; calls by dose curve)
Outline: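 Beta-lactamase reporter readout (LiveBLAzer B/G FRET, 2 h RT) in VDR-bla cells after 16 h compound treatment at 37C, 5% CO2; cells pre-incubated 4 h before pin transfer of DMSO solutions.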

[7] = biological target: Bile acid receptor (Homo sapiens) (UniProt Q96RI1); assay: qHTS assay to identify small molecule antagonists of the farnesoid-X-receptor (FXR) signaling pathway (AID 743217; active = well fitted inhibition curve with a large enough effect in the signal ratio in the repeat runs, not every such curve was filed as active; the % refers to the signal ratio)
Outline: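 Read-out: beta-lactamase FRET fluorescence (LiveBLAzer B/G substrate, 2 h, room temperature) in GeneBLAzer FXR-UAS-bla HEK 293T cells. Compounds were co-dosed with 50 uM chenodeoxycholic acid (final) and incubated 16 h at 37 °C.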

[8] = biological target: Bile acid receptor (Homo sapiens) (UniProt Q96RI1); assay: qHTS assay to identify small molecule agonists of the farnesoid-X-receptor (FXR) signaling pathway (AID 743220; active = well fitted activation curve with a large enough effect in the signal ratio in the repeat runs, not every such curve was filed as active; the % refers to the signal ratio)
Outline: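 FXR-UAS-bla HEK 293T cells carrying a UAS-driven beta-lactamase reporter were plated for 5 h at 37C/5% CO2, then exposed to DMSO-dissolved Tox21 10K compounds for 16 h at 37C. A LiveBLAzer B/G FRET substrate was loaded for 2 h at room temperature before fluorescence reading.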

[9] = qHTS assay to identify small molecule antagonists of the peroxisome proliferator-activated receptor delta (PPARd) signaling pathway - cell viability counter screen (AID 743213); note: nearly all actives have a fitted effect of over 50% in size
Outline: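 Viability counter-screen, qHTS format: PPARd-bla HEK293H, L165041 300 nM final, 17 h compound exposure at 37 C, CellTiter-Glo luminescence after 30 min RT.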

[10] = biological target: Vitamin D3 receptor (Homo sapiens) (UniProt P11473); assay: qHTS assay to identify small molecule antagonists of the vitamin D receptor (VDR) signaling pathway (AID 743223; active = well fitted inhibition curve with a large enough effect in the signal ratio in the repeat runs, not every such curve was filed as active; the % refers to the signal ratio)
Outline: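 Fluorescence from LiveBLAzer B/G FRET substrate, read after 2 h at room temperature, reflects beta-lactamase reporter activity in VDR-bla cells treated 16 h at 37C with compounds and agonist 1alpha,25-dihydroxyvitamin D3 (3 nM final).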

Measured: outcome

Chain of Vitamin D3 receptor (Homo sapiens) (P11473 whole entry, looked up): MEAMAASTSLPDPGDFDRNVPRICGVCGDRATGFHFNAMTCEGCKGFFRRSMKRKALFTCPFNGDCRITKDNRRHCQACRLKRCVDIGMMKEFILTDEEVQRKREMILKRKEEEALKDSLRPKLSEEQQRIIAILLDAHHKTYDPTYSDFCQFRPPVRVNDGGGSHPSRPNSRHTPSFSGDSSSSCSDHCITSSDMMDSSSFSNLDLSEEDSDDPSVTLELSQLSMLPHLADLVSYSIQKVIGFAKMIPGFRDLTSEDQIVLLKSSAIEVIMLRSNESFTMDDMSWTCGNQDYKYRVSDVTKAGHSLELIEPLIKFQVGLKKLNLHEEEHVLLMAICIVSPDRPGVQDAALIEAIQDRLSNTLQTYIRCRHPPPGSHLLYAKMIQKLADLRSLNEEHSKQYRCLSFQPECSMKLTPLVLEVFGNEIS
Chain of Peroxisome proliferator-activated receptor delta (Homo sapiens) (Q03181 whole entry, looked up): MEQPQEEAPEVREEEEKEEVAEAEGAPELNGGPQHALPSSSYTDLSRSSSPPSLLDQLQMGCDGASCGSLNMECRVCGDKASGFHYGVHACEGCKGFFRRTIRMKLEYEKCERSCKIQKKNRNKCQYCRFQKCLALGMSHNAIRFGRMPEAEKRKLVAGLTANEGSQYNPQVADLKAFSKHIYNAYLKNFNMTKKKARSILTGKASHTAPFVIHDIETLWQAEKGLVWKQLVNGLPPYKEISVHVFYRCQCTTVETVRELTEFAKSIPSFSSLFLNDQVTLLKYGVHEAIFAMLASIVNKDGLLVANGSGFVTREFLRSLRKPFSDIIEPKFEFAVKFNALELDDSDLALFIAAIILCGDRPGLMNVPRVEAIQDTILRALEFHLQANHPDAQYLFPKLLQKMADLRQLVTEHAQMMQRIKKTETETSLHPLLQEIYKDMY
Chain of Bile acid receptor (Homo sapiens) (Q96RI1 whole entry, looked up): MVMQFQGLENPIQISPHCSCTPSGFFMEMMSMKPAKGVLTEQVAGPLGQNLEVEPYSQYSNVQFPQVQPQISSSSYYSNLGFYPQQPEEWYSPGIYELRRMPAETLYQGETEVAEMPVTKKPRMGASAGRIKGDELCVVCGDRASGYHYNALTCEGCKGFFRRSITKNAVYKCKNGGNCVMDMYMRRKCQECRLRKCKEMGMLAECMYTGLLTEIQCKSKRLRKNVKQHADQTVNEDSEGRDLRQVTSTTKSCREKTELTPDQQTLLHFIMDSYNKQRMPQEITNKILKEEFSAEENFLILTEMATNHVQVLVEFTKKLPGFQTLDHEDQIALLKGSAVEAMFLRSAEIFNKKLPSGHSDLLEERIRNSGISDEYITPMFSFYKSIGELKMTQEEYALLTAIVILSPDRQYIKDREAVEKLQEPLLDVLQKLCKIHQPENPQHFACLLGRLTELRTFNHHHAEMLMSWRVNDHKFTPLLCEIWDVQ

CCC(C)OC(C)CC (stereo not drawn)
inactive: [1] | [2] | [3] | [4] | [5] | [6]

CCCCCCCCCCCCCCCCCCOCCO
not listed: [9] | [10]
inactive: all other assays above

CC(=O)O[C@H]1C[C@@H]2CC[C@@]1(C)C2(C)C
inactive: [1] | [9] | [7] | [8] | [5] | [6]

c1ccc(-c2nn[nH]n2)cc1
not listed: [2] | [3]
inactive: all other assays above
